The nature of the assay: basal RPMI8226 mitochondrial membrane potential changes, profiling panel, cell-based, JC-1 fluorescence, 24 h, 100 nL compound (AID 1169). Further: test concentration not given here. The settings on record: RPMI8226 myeloma, JC-1 mitochondrial potential fluorescence, higher = more signal.
As for `CC(=O)NCCCC[C@@H]1NC(=O)[C@@H]2C[C@H](C(=O)NCCCCCNC(=O)CS)[C@H](c3cccc(OCCO)c3)N2C1=O`, the z-score stood at 0.436.
With `COc1ccccc1CN1C(=O)c2ccccc2[C@@]2(Cc3ccccc3N(CC(C)C)C2=O)[C@@H]1c1ccc(CO)cc1`, the z-score is -0.887.
Under `CC(CO)N1C(=O)[C@@H]2C3C(=O)OCCC/C=C\[C@H]3OC23C=CCN(C(C)(C)C)C(=O)[C@@H]13` (stereo partly drawn) stands -0.458; under `CC1(C)[C@@H]2CC(C(O)C3C=CC4C(=O)N(Cc5ccccc5)C(=O)C4N3n3cnnc3)=C[C@H]1C2` (stereo partly drawn), -0.124; under `O=C1C[C@@](C(=O)NC2CC2)(c2ccc([N+](=O)[O-])cc2)[C@@H](c2ccc(CO)cc2I)N1C1CCCCC1`, -0.36.
Under `NC(=O)NCC#Cc1ccc2c(c1)[C@]1(C(=O)N2)[C@H](C(=O)Nc2nc3ccccc3s2)[C@H]2C(=O)O[C@H](c3ccccc3)[C@H](c3ccccc3)N2[C@@H]1c1ccccc1OCCO` stands -0.517; under `O=C1c2ccccc2[C@](Cc2ccccc2I)(C(=O)NCC(F)(F)F)[C@H](c2ccc(CO)cc2)N1Cc1ccccc1Cl`, -0.68; under `CCC[C@@H]1C[C@@]1(CCC)[C@@H](NS(=O)(=O)c1cccc2cccnc12)c1ccc(Cl)cc1`, 0.137.
Under `CCCC[C@@H]1C[C@H]1[C@@H](NC(=O)c1ccco1)c1ccc(-c2ccccc2)cc1` stands -0.0532; under `Cc1ccc(S[C@]2(C(=O)NCCCN(C)C)CC(=O)N(Cc3cc(C(F)(F)F)cc(C(F)(F)F)c3)[C@@H]2c2ccc(CO)cc2)cc1`, 0.199.
As for `C=C[C@@H](COC(=O)OC(C)(C)C)N(Cc1ccc(OC)cc1)S(=O)(=O)c1ccc(Br)cc1`, the z-score is -0.525.
Under `COCCOC(=O)N1C(=O)[C@@]2(c3cc(C#CCC(C(=O)OC)C(=O)OC)ccc31)[C@H](C(=O)N1CCN(c3ncccn3)CC1)[C@H]1C(=O)O[C@H](c3ccccc3)[C@H](c3ccccc3)N1[C@@H]2c1ccccc1OCCO` stands -0.182; under `CN1C(=O)C2C=CC(C(O)c3ccccc3)N(N(c3ccccc3)c3ccccc3)C2C1=O` (stereo not drawn), 0.538; under `COc1ccc([Si](C)(C)[C@H]2[C@H](CC(=O)N3Cc4ccccc4C[C@H]3CO)O[C@@]3(C(=O)N(Cc4cccc(N5CCC5=O)c4)c4ccccc43)[C@@H]2C)cc1`, -1.02.
Under `C=CCC(OC(C)=O)[C@@H]1[C@@H](N(Cc2ccc(-c3cccc(C(F)(F)F)c3)o2)C(=O)c2ccc(C)cc2)c2cc(OCCCO)ccc2N1C(=O)Cc1ccc2ccccc2c1` (stereo partly drawn) stands 1.01; under `Oc1ccc2cc[n+](Cc3sc4ccccc4c3Cl)cc2c1`, 0.376; under `COC(=O)C(CC#Cc1ccc2c(c1)[C@]1(C(=O)N2)[C@H](c2ccc(OCCO)cc2)N2[C@H](c3ccccc3)[C@H](c3ccccc3)OC(=O)[C@H]2[C@@H]1C(=O)N1CCc2cc(OC)c(OC)cc2C1)C(=O)OC`, -0.929.
Under `COc1ccc(CCNC(=O)[C@@]2(Sc3ccc(C)cc3)CC(=O)N(C(C)C)[C@@H]2c2ccc(CO)cc2I)cc1` stands -0.686; under `CN(C)CCCC[C@@H]1NC(=O)[C@@H]2C[C@H](C(=O)NCCCCCCN)[C@H](c3cccc(OCCO)c3)N2C1=O`, -0.17; under `C=CCN1C(=O)[C@]2(O[C@H](CCn3cc([C@H](O)c4ccccc4)nn3)[C@@H]([Si](C)(C)c3ccc(OC)cc3)[C@@H]2C)c2ccccc21`, -0.953.
Molecule `COC(=O)C(CC#Cc1ccc2c(c1)[C@]1(C(=O)N2)[C@H](C(=O)Nc2nc3ccccc3s2)[C@H]2C(=O)O[C@H](c3ccccc3)[C@H](c3ccccc3)N2[C@@H]1c1ccc(O)cc1)C(=O)OC` had a z-score of -1.31.
Under `COc1cc2c(cc1O)C(c1cccs1)N(C)CC2` (stereo not drawn) stands -0.0651; under `C=CC[C@]1(C(=O)NCc2ccccc2)N=C(c2ccc(OCCCO)cc2)O[C@H]1c1ccccc1N=[N+]=[N-]`, -0.938.
The value for `O=C(c1ccccc1)N1Cc2ccccc2C[C@@]2(COC(c3ccc(OCCCO)cc3)=N2)C1=O` was -0.676; that for `C=C[C@H](C)[C@@H](OC(=O)Nc1ccc(OC)cc1)c1ccc(O)c2ccccc12` was -1.01.
The value for `CCC(CC)C(O)C1C=CC2C(=O)NC(=O)C2N1Nc1ccc(Cl)cc1Cl` (stereo not drawn) was -0.661; that for `COc1ccc(C#Cc2ccc3c(c2)[C@]2(C(=O)N3)[C@H](c3ccccc3OCCO)N3[C@H](c4ccccc4)[C@H](c4ccccc4)OC(=O)[C@H]3[C@@H]2C(=O)Nc2nc3ccccc3s2)cc1` was -0.631.
In the case of `O=C(CS)NCCCCCCNC(=O)[C@@H]1C[C@@H]2C(=O)N[C@@H](Cc3ccccc3)C(=O)N2[C@@H]1c1cccc(OCCO)c1`, the z-score is 0.198.

The values above are taken from PubChem BioAssay.
